From ChEMBL document CHEMBL4513146, “CO-ADD screening of Karazin Kharkiv National University (Ukraine) compounds”
Results with a measured potency or affinity are listed apart.

How the values were obtained:
[1] = test system: Klebsiella pneumoniae; conditions: Concentration 32 ug.mL-1;; ASSAY_TEST Inhibition of Bacterial Growth; detection method Absorption (OD600); MEDIA CAMHB; plate type 384well; NBS; CORNING #3640; time 18 hr
[2] = test system: Candida albicans; conditions: Concentration 32 ug.mL-1; ASSAY_TEST Inhibition of Fungal Growth; detection method Absorption (OD530)
[3] = test system: Cryptococcus neoformans; conditions: Concentration 32 ug.mL-1; ASSAY_TEST Inhibition of Fungal Growth; detection method Resazurin; Absorption (OD600-OD570); plate type 384well; NBS; CORNING #3640

Row | Compound | Inhibition [1] [%] | Inhibition [2] [%] | Inhibition [3] [%]
1 | Cc1ccc(-c2cc3c4nn(CC(=O)Nc5ccccc5Cl)c(=O)n4ccn3n2)cc1 | 2.6 | 0.36 | -23.03
2 | CCC(Sc1nnc2c(=O)n(-c3ccc(C)c(C)c3)ccn12)C(=O)Nc1ccccc1C (stereo unspecified) | 15.08 | 1 | -9.85
3 | Cc1nnc2c(=O)n(CC(=O)Nc3ccc(Br)cc3)c3ccccc3n12 | 3.12 | 2.53 | -1.52
4 | O=C(Cn1nc2ccc(SCc3ccc(Cl)cc3)nn2c1=O)Nc1ccc2c(c1)OCO2 | 15.3 | 22.84 | -22.42
5 | CC(C)c1nnc2c(=O)n(CC(=O)Nc3ccc(Br)cc3)c3ccccc3n12 | 14.25 | 2.31 | -6.21
6 | COc1ccc(-c2cc3c4nn(CC(=O)Nc5ccccc5OC)c(=O)n4ccn3n2)cc1 | 7.14 | 0.94 | -14.32
7 | O=S(=O)(c1ccc2nncn2c1)N(Cc1cccc(F)c1)c1ccc(F)c(F)c1 | 13.11 | 5.52 | -5.3
8 | CCc1nnc2c(S(=O)(=O)N(Cc3ccccc3C)c3ccc(C(C)C)cc3)cccn12 | 3.73 | 21.84 | -8.38
9 | CCOC(=O)c1ccccc1NC(=O)Cn1nc2ccc(C(=O)Nc3ccc(OC)cc3)cn2c1=O | -1.54 | 25.24 | -9.29
10 | CCc1ccccc1NC(=O)Cn1nc2c(SCc3ccc(Cl)cc3)nccn2c1=O | 13.77 | 2.88 | -20.04
11 | Cc1cc(Nc2ccc(F)cc2)nc2nn(Cc3cccc(C#N)c3)c(=O)n12 | 10.49 | 2.04 | -10.7
12 | Cc1nc(-c2ccccc2)cc2nn(CC(=O)Nc3ccc4c(c3)OCO4)c(=O)n12 | 6.91 | 0.14 | -7.69
13 | O=c1c2nnc(SCc3ccccc3Cl)n2ccn1-c1ccc(F)cc1 | 8 | 2.71 | -9
14 | Cc1cc2nn(CC(=O)Nc3ccc(F)cc3Cl)c(=O)n2c(Nc2ccc(F)cc2)n1 | 8.79 | 8.11 | -3.99
15 | Cc1ccc(NC(=O)Cn2nc3c(Sc4ccccc4)nccn3c2=O)c(C)c1 | 7.2 | 3.33 | -10.8
16 | Cc1ccccc1N1CCN(c2nccn3c(=O)n(CC(=O)NCc4cc(F)cc(F)c4)nc23)CC1 | 4.01 | 0.32 | -4.76
17 | Cc1cc(C)c(NC(=O)Cn2nc3c4cc(-c5ccc(F)cc5)nn4ccn3c2=O)c(C)c1 | 17.22 | 18.72 | -19.36
18 | CCOc1ccc(-n2ccn3c(SCC(=O)Nc4ccc5c(c4)OCCO5)nnc3c2=O)cc1 | 3.14 | 6.39 | -10.75
19 | COc1cc(NC(=O)Cn2nc3n(CCc4ccccc4)c(=O)c4ccccc4n3c2=O)cc(OC)c1 | 10.27 | 12 | -22.83
20 | Cc1cc2nn(CC(=O)Nc3cc(F)cc(F)c3)c(=O)n2c(Nc2ccc(F)c(C)c2)n1 | 18.09 | 3.34 | -11.58
21 | Cc1nnc2c(S(=O)(=O)N(Cc3ccc(F)cc3)c3ccc(C(C)C)cc3)cccn12 | 1.5 | 2.93 | -6.86
22 | Cc1ccc(Sc2nccn3c(=O)n(CC(=O)Nc4ccc(C)c(Cl)c4)nc23)c(C)c1 | 10.52 | -2.58 | -26.74
23 | COc1ccc(NC(=O)Cn2nc3c4c5c(sc4ncn3c2=O)CCCC5)cc1 | 6.74 | 5.37 | -17.73
24 | COc1cccc(CN(c2cccc(F)c2)S(=O)(=O)c2ccc3nnc(C)n3c2)c1 | 3.28 | 3.11 | -1.07
25 | CC(=O)c1ccc(NC(=O)Cn2nc3ccc(-c4ccc(C)c(C)c4)nn3c2=O)cc1 | 0 | 0.28 | -8.82
26 | CC(C)CCNC(=O)CSc1nnc2c(=O)n(Cc3ccc(F)cc3)ccn12 | 4.54 | 1.44 | -7.36
27 | COC(=O)c1cccc(NC(=O)Cn2nc3c(Oc4ccccc4)nccn3c2=O)c1 | 3.42 | 3.07 | -9.43
